In PubChem BioAssay (NCATS):
Inconclusive results are not listed. Unmarked numbers belong to inactive results. The source made the active and inactive calls. Calls come from the whole dose curve; as a rule, active = well fitted inhibition curve with a large enough effect; inconclusive = small, poorly fitted or top-dose-only effect; inactive = flat fitted curve, though single readings scatter.

tested on: NIH3T3; assay: Cytotoxic Profiling of Annotated Libraries Using Quantitative High-Throughput Screening (AID 1296008); conditions: Five cell lines viability, CellTiter-Glo ATP luminescence, 48-72 h; max response: hits give low values; note: nearly all actives have a fitted effect of over 60% in size
Summary of the method: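 Cells exposed to compounds for 48 or 72 hr at 37 degrees Celsius. Viability read as ATP-coupled luminescence with CellTiter-Glo after 10 min at room temperature.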
% is set by controls: 0 for no effect and ±100 for the full control effect; potency is the fitted concentration of half-maximal effect.

How did the max response turn out when `CO[C@H]1C[C@@H]2CC[C@@H](C)[C@@](O)(O2)C(=O)C(=O)N2CCCC[C@H]2C(=O)O[C@H]([C@H](C)C[C@@H]2CC[C@@H](OP(C)(C)=O)[C@H](OC)C2)CC(=O)[C@H](C)/C=C(\C)[C@@H](O)[C@@H](OC)C(=O)[C@H](C)C[C@H](C)/C=C/C=C/C=C/1C` was run?
The max response was -16.2%.

`O=C(COc1cccc2c(=O)[nH]ccc12)c1ccccc1` was tested. Which max response did it give?
Its max response is 1.93%.

How did the max response turn out when `C=C[C@@H]1[C@H](O[C@@H]2O[C@H](CO)[C@@H](O)[C@H](O)[C@H]2O)OC=C(C(=O)O)[C@H]1CCOC(=O)/C=C/c1ccc(O)c(O)c1` was run?
Its max response is 0.24%.

How did the max response turn out when `COc1cc(/C=C/C(=O)O[C@H]2[C@H](O)[C@@H](CO)O[C@@]2(CO)O[C@H]2O[C@H](CO)[C@@H](O)[C@H](O)[C@H]2O)ccc1O` was run?
The max response was 1.81%.

For `COc1ccc(N2CCOCC2)c2sc(NC(=O)N3CCC(C)(O)CC3)nc12`, which max response is on record?
The max response was -12%.

For `COC(=O)N(C)c1c(N)nc(-c2nn(Cc3ccccc3F)c3ncccc23)nc1N`, which max response is on record?
The max response was 0.88%.

With `C[C@@H]1O[C@@H](O[C@H]2[C@H](O)[C@@H](O)[C@H](OC[C@H]3O[C@@H](OC(=O)[C@]45CCC(C)(C)C[C@H]4C4=CCC6[C@@]7(C)CC[C@H](O[C@@H]8OC[C@H](O)[C@H](O[C@@H]9O[C@H](CO)[C@@H](O)[C@H](O)[C@H]9O)[C@H]8O)[C@@](C)(CO)C7CC[C@@]6(C)[C@]4(C)CC5)[C@H](O)[C@@H](O)[C@@H]3O)O[C@@H]2CO)[C@H](O)[C@H](O)[C@H]1O` (stereo partly drawn) as the compound, how does the max response read?
Its max response is -6.93%.

How did the max response turn out when `CC1OC(OC2C(O)C(OC3CCC4(C)C(CCC5(C)C4CC=C4C6CC(C)(COC7OC(CO)C(O)C(O)C7O)CC(O)C6(C)CCC45C)C3(C)C)OC(C(=O)O)C2O)C(O)C(O)C1OC1OCC(O)C(O)C1O` (stereo not drawn) was run?
Its max response is -0.449%.

With `CC1=CC(=O)C2(OC3OC(C)C(O)C(OC(=O)/C=C/c4ccccc4)C3O)C=COC(OC3OC(CO)C(O)C(O)C3O)C12` (stereo not drawn) as the compound, how does the max response read?
Its max response is 3.5%.

With `CC(=O)OCC1(O)CCC2C(COC3OC(CO)C(O)C(O)C3OC(=O)/C=C/c3ccc(O)cc3)=COC(OC(=O)CC(C)C)C21` (stereo not drawn) as the compound, how does the max response read?
The max response was 3.4%.

`CC(C)C[C@H](CC(=O)NO)C(=O)N[C@@H](Cc1ccc2ccccc2c1)C(=O)N[C@@H](C)C(=O)NCCN` was tested. Which max response did it give?
The max response was -2.62%.

With `CC1(O)CCCC2(C)C1CCC13CC(CO)C(CCC12)C3` (stereo not drawn) as the compound, how does the max response read?
The max response was -0.27%.

With `COc1ccc(/C=C/C(=O)O[C@@H]2[C@@H](O)[C@H](C)O[C@@H](O[C@H]3[C@@H]4C=CO[C@@H](O[C@H]5O[C@@H](CO)[C@H](O)[C@@H](O)[C@@H]5O)[C@@H]4[C@@]4(CO)O[C@@H]34)[C@@H]2OC(C)=O)cc1` as the compound, how does the max response read?
Its max response is 1.61%.

With `CC(=O)c1c(O)cc(O[C@@H]2O[C@H](CO)[C@@H](O)[C@H](O)[C@H]2O)cc1O` as the compound, how does the max response read?
The max response was 1.77%.

How did the max response turn out when `CC1=CC(=O)CC(C)(C)C1CCC(C)O[C@@H]1O[C@H](CO[C@@H]2OC[C@@H](O)[C@H](O)[C@H]2O)[C@@H](O)[C@H](O)[C@H]1O` (stereo partly drawn) was run?
Its max response is 3.34%.

How did the max response turn out when `CC(=O)OC[C@]12[C@H](OC(C)=O)C(=O)[C@@H]3[C@@H](OC(C)=O)[C@@]14O[C@@]3(C)COC(=O)c1cccnc1[C@@H](C)[C@H](C)C(=O)O[C@@H]([C@H](O)[C@@H]2OC(C)=O)[C@]4(C)O` was run?
The max response was -21%.

For `N#Cc1cnc2cnc(NCc3cccnc3)cc2c1Nc1ccc(F)c(Cl)c1`, which max response is on record?
The max response was -8.77%.

With `Cc1ccccc1C#Cc1ccc(CCC(=O)O)cc1` as the compound, how does the max response read?
The max response was -10.2%.

Which Potency does the source give for `Cc1cc(C)c(Nc2ccnc(Nc3ccc(C#N)cc3)n2)c(C)c1` here?
The Potency was 13 µM (active).

For `NC[C@@](O)(c1ccc(Cl)cc1)c1ccc(-c2cn[nH]c2)cc1`, which Potency is on record?
The Potency was 5.17 µM (active).

For `Cn1nc(C(C)(C)C)cc1C(=O)NC(Cc1cccc(Cl)c1)C(=O)NCC#N` (stereo not drawn), which max response is on record?
Its max response is 0.163%.

How did the max response turn out when `O=C1C=CC(O)(/C=C/C(=O)OC[C@H]2O[C@@H](Oc3ccc(O)cc3)[C@H](O)[C@@H](O)[C@@H]2O)C=C1` was run?
Its max response is -0.599%.

With `C=C1C(O)C(O)C2(CC3C(C)=CCC4C(C)(CO)CCCC34C)OC2C1O` (stereo not drawn) as the compound, how does the max response read?
Its max response is -5.46%.

`COC(=O)CCC(=O)OC[C@]1(C)CCC[C@@]2(C)C3CC[C@]4(C)C=CC3(CCC12)C4` (stereo partly drawn) was tested. Which max response did it give?
The max response was -0.0416%.

`Cc1ccc(-c2ccc3ncc4c(c3n2)n(C2CCN(C(=O)[C@H](C)O)CC2)c(=O)n4C)cn1` was tested. Which Potency did it give?
The Potency was 0.231 µM (active).

`CC(C)c1cc2c(c(O)c1O)[C@@]13CCCC(C)(C)[C@@H]1[C@H](OC3=O)C2=O` was tested. Which max response did it give?
The max response was 3.28%.

With `OC[C@H]1O[C@@H](OCCc2ccccc2)[C@H](O[C@@H]2OC[C@](O)(CO)[C@H]2O)[C@@H](O)[C@@H]1O` as the compound, how does the max response read?
The max response was 1.81%.

Which Potency does the source give for `CCNC(=O)Nc1ccc(-c2nc3c(c(N4CCOC[C@@H]4C)n2)CCN(c2ncccn2)C3)cc1` here?
The Potency was 1.03 µM (active).

How did the max response turn out when `C=C1C(OC(=O)/C(C)=C\C)[C@@]23CCC4[C@@](C)(CCC[C@@]4(C)C(=O)O)C2CC[C@H]1C3OC(C)=O` (stereo partly drawn) was run?
The max response was 1.34%.

With `COC(=O)C[C@H]1[C@]2(C)C3=C(C)[C@H](c4ccoc4)C[C@H]3O[C@@H]2[C@H](OC(C)=O)C2[C@](C)(C(=O)OC)C=CC(=O)[C@@]21C` (stereo partly drawn) as the compound, how does the max response read?
The max response was 4.56%.

How did the max response turn out when `CN[C@H](C(=O)N[C@H](C(=O)N(C)[C@H](/C=C(\C)C(=O)O)C(C)C)C(C)(C)C)C(C)(C)c1ccccc1` was run?
Its max response is -50.4%.

How did the max response turn out when `C=CC(C)(CC/C=C(\C)C(=O)OC)OC1OC(COC(=O)CC(C)(O)CC(=O)O)C(OC2OC(CO)C(O)C(O)C2O)C(O)C1O` (stereo not drawn) was run?
The max response was 2.15%.

For `CCN(CC)CCN(Cc1ccc(-c2ccc(C(F)(F)F)cc2)cc1)C(=O)Cn1c(SCc2ccc(F)cc2)nc(=O)c2c1CCC2`, which Potency is on record?
The Potency was 4.61 µM (active).

Which Potency does the source give for `Cc1ncc(CCCN(C)C)cc1Nc1ncc2c(n1)-c1ccc(C(F)(F)F)cc1NC(=S)C2` here?
The Potency was 3.66 µM (active).

`COc1cc(C(=O)OC[C@@]2(O)CO[C@@H](O[C@H]3[C@H](Oc4ccc(C(=O)O)cc4OC)O[C@H](CO)[C@@H](O)[C@@H]3O)[C@@H]2O)ccc1O` was tested. Which max response did it give?
Its max response is 3.57%.

For `CCC(=O)O[C@H]1C(C)(C)[C@H]([C@@H](O)C(=O)OC)[C@]2(C)C(=O)[C@@]1(O)[C@H]1O[C@]13C1CC(=O)O[C@@H](c4ccoc4)[C@]1(C)CCC32` (stereo partly drawn), which max response is on record?
Its max response is -25.4%.

For `C=C1CCC2C(C)(C)C(O)CCC2(C)C1CCC(C)CCO` (stereo not drawn), which max response is on record?
Its max response is -0.535%.

`C[C@@H]1C(=O)O[C@H]2[C@@H](O)C34[C@H]5C[C@@H](C(C)(C)C)C36[C@@H](OC(=O)[C@@H]6O)O[C@@]4(C(=O)O5)[C@@]12O` (stereo partly drawn) was tested. Which max response did it give?
The max response was -0.498%.
